# Data as given in PubChem BioAssay AID501 (PCMD, 2006).
# About 35 (0.06%) of roughly 62,000 compounds were called active. The full list was thinned out, with actives kept by preference. Values without a mark were called inactive. Rule as the data show it: active = inhibition above about 32% (passing the limit was not always enough); inconclusive = no clear call, values can overlap the other calls.
# Biological target: Cathepsin S (Homo sapiens) (UniProt P25774)
# Assay: blockers of CTSS protease activity – biochemical, compound mixtures (AID 501);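 also: 0% = enzyme without compound and 100% = blank without enzyme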
# Conditions: recombinant cathepsin S, AMC dipeptide fluorescence, pooled mixtures; stronger effect = higher value;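 tested at 5 µM per compound within 10-compound mixtures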
# Chain of Cathepsin S (Homo sapiens) (P25774 115-331 limits assumed): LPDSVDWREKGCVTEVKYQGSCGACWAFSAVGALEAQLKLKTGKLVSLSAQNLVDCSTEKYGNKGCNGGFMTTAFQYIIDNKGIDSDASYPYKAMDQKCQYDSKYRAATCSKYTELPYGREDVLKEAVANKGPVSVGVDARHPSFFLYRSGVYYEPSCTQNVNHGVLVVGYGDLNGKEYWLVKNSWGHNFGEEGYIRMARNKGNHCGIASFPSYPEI
row,SMILES,inhibition
1,C=CCN1C(=O)C(O)(CC(=O)c2ccc(Cl)cc2)c2ccccc21 (centres undefined),-18%
2,CCCCSc1nnc(-c2ccc(C)cc2)o1,0.235%
3,Cn1c(=NC(=O)CSCC(=O)N2CCOCC2)sc2ccccc21,14.7%
4,CCN(CC)S(=O)(=O)c1ccc(NC(=O)CN(c2cccc(F)c2)S(C)(=O)=O)cc1,-8.46%
5,CCOC(=O)C1=C(CNC2CCCCC2)NC(=O)NC1c1cc(C)ccc1C (centres undefined),-0.495%
6,CCOc1ccc(-c2nnc(-c3ccco3)o2)cc1,-3.01%
7,CC(=O)c1cnc(Nc2nc(C)c3cc(C)ccc3n2)nc1C,-5.6%
8,CCN(CC)S(=O)(=O)c1ccc2nc(CSc3nnnn3-c3ccc(O)cc3)[nH]c2c1,-6.33%
9,CCOc1ccc2[nH]c(=O)c(CN(Cc3nnnn3Cc3ccccc3)CC3CCCO3)cc2c1 (centres undefined),6.16%
10,CC(C)COC(=O)C1C2C=CC3(CN(C(C)c4ccc(Br)cc4)C(=O)C13)O2 (centres undefined),14.7%
11,CC(CCc1ccccc1)NC(=O)c1ccc(Br)o1 (centres undefined),-7.32%
12,Cc1nnc(N(Cc2ccco2)C(=O)c2ccno2)s1,-4.35%
13,O=C(C1CCN(c2nnc(-n3cccc3)s2)CC1)N1CCc2ccccc2C1,4.27%
14,CCc1cc(=O)oc2cc(C)cc(OC(C)C(=O)O)c12 (centres undefined),-5.16%
15,CCOC(=O)C1CCCN(C(=O)Cn2ncc3c(=O)oc4ccc(C)cc4c32)C1 (centres undefined),7.33%
16,COc1ccc(-c2csc(N3CCN(Cc4ccc5c(c4)OCO5)CC3)n2)cc1,-3.99%
17,Cn1c(=NC(=O)CSCC(=O)N2CCCCC2)sc2ccccc21,6.42%
18,CCOC(=O)N1CCC(NC(=O)CCc2cn(C)c3ccccc23)CC1,-4.61%
19,O=c1/c(=C/c2ccc(CNS(=O)(=O)c3ccccc3)o2)sc2n1CCN=2,-0.38%
20,Cc1cc(=O)n2nc(N3CCCC(C(=O)NCCC4=CCCCC4)C3)sc2n1 (centres undefined),19.8%
21,CCc1c(C)nc(N)n2c(SCC(=O)N3CCN(c4ccccc4)CC3)nnc12,-12.8%
22,O=S(=O)(NCCNS(=O)(=O)c1ccccc1)c1ccccc1,-7.43%
23,O=C(NCCCN1CCOCC1)c1cc(-c2ccc(Cl)cc2)on1,-0.13%
24,COc1ccc(CCn2c(NCCCN3CCOCC3)nc3c2c(=O)[nH]c(=O)n3C)cc1,5.43%
25,CCNS(=O)(=O)c1ccc(NC(=O)Nc2cccc(C(F)(F)F)c2)cc1,-6.53%
26,Cc1cc(=O)[nH]c(SCC(=O)N2c3ccccc3CC2C)n1 (centres undefined),33.4%
27,Cc1ccc(C(=O)NCC(=O)O)cc1S(=O)(=O)N1CCCCC1,-10.7%

row,SMILES,inhibition
1,CCOC(=O)C1(c2ccccc2)NC(c2ccc(N(C)C)cc2)C2C(=O)N(C)C(=O)C21 (centres undefined),12.2%
2,COc1cccc(-c2nc3n(n2)C(c2ccccc2Cl)C(C(N)=O)=C(C)N3)c1 (centres undefined),-4.19%
3,CC1(C)Cc2ccccc2-c2nnc(-c3cccc(O)c3)n21,-3.6%
4,CC12COC3(C(=O)Nc4ccc(Cl)cn4)CC1CCC32C (centres undefined),-6.89%
5,CC1CCCC(C)N1CCCNC(=O)c1cc2c(=O)n(C)c3ccccc3c2n1C (centres undefined),7.08%
6,CC(C)Nc1nc(N(c2ccccc2)c2ccccc2)nc(-n2ccnc2)n1,-8.9%
7,CC(C)n1c(SCC(=O)Nc2ccccc2N2CCCCC2)nc2c1c(=O)n(C)c(=O)n2C,-0.72%
8,O=c1cc(CO)oc(CN2CCC(Cc3ccccc3)CC2)c1O,4.81%
9,CSCC[C@H](NC(=O)NCCc1ccc(F)cc1)C(=O)O,-4.51%
10,C=CCn1c(SCc2cc(C(=O)OC)c(C)o2)nnc1-c1ccncc1,-3.76%
11,CCOC(=O)CSc1nccc(N(C)C)c1C#N,14.4%
12,COc1ccc(C(=O)Nc2ccc3c(c2)OCO3)cc1OC,-4.12%
13,C#CCN1CC(C)/C(=N/O)CC1C (centres undefined),-8.55%
14,Nc1nnc(C2CCCC2)s1,14.3%
15,Cc1ccsc1CNn1cnnc1SCc1ccccc1F,-4.25%
16,CCn1cc(C(=O)NCc2ccc(OC)cc2OC)c(=O)c2ccc(C)nc21,0.185%
17,CCOC(=O)CSc1nnc(CNc2ccc(F)cc2)o1,-5.03%
18,COc1ccc(-c2noc(CN(C)S(=O)(=O)c3ccc(C)cc3)n2)cc1,8.41%
19,CCn1c(=O)cc(OCC(=O)NCCCN2CCN(c3cccc(Cl)c3)CC2)c2ccccc21,4.46%
20,CCOc1ccc(OCC)c(NC(=O)CN(C)S(=O)(=O)c2cccc3nsnc23)c1,-22.2%
21,CCOC(=O)c1c(C)c(C(=O)NCCc2ccc(S(N)(=O)=O)cc2)c(C)n1CC,-0.765%
22,COc1ccc(C)cc1NC(=O)c1[nH]c(C)c(C(C)=O)c1C,-3.92%
23,CC(NC(=O)c1ccco1)C(=O)Nc1nc(-c2ccccn2)cs1 (centres undefined),12%
24,Cc1nc(N2CCCC2C(=O)O)c2oc3ccccc3c2n1 (centres undefined),8.31%
25,Cc1ccc(S(=O)(=O)N2CCCC2C(=O)NCc2ccco2)cc1 (centres undefined),12.5%
26,O=C(O)C1C2C=CC(C2)C1C(=O)N1CCN(CCO)CC1 (centres undefined),3.18%
27,O=C(NCc1ccco1)c1ccc(CS(=O)(=O)Cc2ccc(F)cc2)o1,-5.21%
